The other results are listed elsewhere or left out. Activity calls are given as the source filed them. Unless noted, no rule for the calls is given here.
What was measured:
[1] = inhibition of Brca1/Bard1 split-luciferase complementation, confirmation, counter-screen for Mdm2/MdmX interaction inhibitor project, luminescence, single concentration (AID 504668); conditions: Brca1/Bard1 bimolecular luciferase complementation counterscreen, at 8 µM, stronger effect = higher value
[2] = Peg3 promoter reporter inhibitors, retest, confirmation, cell-based, HeLa, luciferase reporter, single concentration (AID 602417;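 active = at 20 µM dose, 40% or more inhibition averaged across four replicates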); conditions: HeLa PEG-Prom luciferase reporter, luminescence, overnight; at 20 µM; stronger effect = higher value
PEG-3 [3] = target: PEG-3 (UniProt Q6IN02); assay: Peg3 promoter luciferase inhibitors, potency, dose response, cell-based, HeLa, CREF/GAPDH counter-screen panel (AID 624167); conditions: CREF/GAPDH counter-screens; HeLa PEG-Prom luciferase reporter, overnight, run 1, dose range 1, at 100 µM (top of the series) unless noted
PEG-3 [4] = target: PEG-3 (UniProt Q6IN02); assay: as above; conditions: CREF/GAPDH counter-screens; HeLa PEG-Prom luciferase reporter, overnight, run 2, dose range 1, at 100 µM (top of the series) unless noted
Rat fibroblasts (CREF) [5] = assay: as above; conditions: CREF/GAPDH counter-screens; run 1, dose range 1, at 100 µM (top of the series)
Rat fibroblasts (CREF) [6] = assay: as above; conditions: CREF/GAPDH counter-screens; run 2, dose range 1, at 100 µM (top of the series)
[7] = inhibitors of PAF-induced NFkB signaling in CF airway cells, dose response, cell-based, uHTS hits, panel, cytotoxicity readout (AID 624344); conditions: CF bronchial epithelial cells, PAF-induced NFkB reporter inhibition, with PAF, run 1; at 79 µM (top of the series) unless noted
[8] = as above; conditions: CF bronchial epithelial cells, PAF-induced NFkB reporter inhibition, with PAF, run 2; at 79 µM (top of the series) unless noted

Chain of PEG-3 (Q6IN02 whole entry, looked up): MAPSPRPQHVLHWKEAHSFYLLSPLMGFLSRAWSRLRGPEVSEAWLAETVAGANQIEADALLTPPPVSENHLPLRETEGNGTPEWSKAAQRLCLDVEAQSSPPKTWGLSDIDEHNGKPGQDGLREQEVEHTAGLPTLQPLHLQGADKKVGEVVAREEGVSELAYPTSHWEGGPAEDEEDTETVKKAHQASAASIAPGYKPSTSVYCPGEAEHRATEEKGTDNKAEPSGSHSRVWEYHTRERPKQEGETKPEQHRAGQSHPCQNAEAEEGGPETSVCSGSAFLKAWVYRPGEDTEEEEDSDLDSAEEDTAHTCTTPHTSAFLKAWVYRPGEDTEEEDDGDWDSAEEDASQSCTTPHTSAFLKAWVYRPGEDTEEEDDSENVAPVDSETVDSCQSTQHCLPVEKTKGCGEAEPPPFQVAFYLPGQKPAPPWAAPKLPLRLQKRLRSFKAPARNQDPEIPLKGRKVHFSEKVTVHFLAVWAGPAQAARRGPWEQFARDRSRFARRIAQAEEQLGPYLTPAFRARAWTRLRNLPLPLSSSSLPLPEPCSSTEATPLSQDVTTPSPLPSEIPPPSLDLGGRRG

Question: With `CNC[C@H](CC1CCCCC1)NC[C@H](NCCC1CCCC1)[C@H](C)O` as the molecule, how does the inhibition [1] read?
Answer: The inhibition was 30.2% (active).

Question: What about the inhibition [2] of the same molecule?
Answer: The inhibition was 97.4% (active).

Question: What about the inhibition (PEG-3 [3]) of the same molecule?
Answer: The inhibition was 102%.

Question: And the inhibition (PEG-3 [4])?
Answer: Its inhibition is 99.9%.

Question: What does the source list for `COc1cccc2sc(N(CCCN(C)C)C(=O)C(c3ccccc3)c3ccccc3)nc12`?
Answer: inhibition [1]: 24.8% (active); inhibition [2]: 99.6% (active); inhibition (PEG-3 [3]): 102%; inhibition (PEG-3 [4]): 95.1%

Question: With `Cc1ccc(C(=O)Nc2cc3ccccc3oc2=O)cc1` as the molecule, how does the inhibition [1] read?
Answer: The inhibition was 31.8% (active).

Question: And the inhibition (PEG-3 [3])?
Answer: Its inhibition is 84.5%.

Question: And the inhibition (PEG-3 [4])?
Answer: The inhibition was 78.7%.

Question: What about the inhibition (Rat fibroblasts (CREF) [5]) of the same molecule?
Answer: Its inhibition is 84.6%.

Question: And the inhibition (Rat fibroblasts (CREF) [6])?
Answer: The inhibition was 87.1%.

Question: With `O=C(/C=C/c1ccccc1)NC(NC(=S)Nc1cccc(Cl)c1)C(Cl)(Cl)Cl` (configuration not stated) as the molecule, how does the inhibition [1] read?
Answer: The inhibition was 25.6% (active).

Question: And the inhibition (PEG-3 [3])?
Answer: The inhibition was 98.2%.

Question: What about the inhibition (PEG-3 [4]) of the same molecule?
Answer: Its inhibition is 99.4%.

Question: With `CCN1CCN(C(c2ccc(C(F)(F)F)cc2)c2ccc3cccnc3c2O)CC1` (configuration not stated) as the molecule, how does the inhibition [1] read?
Answer: The inhibition was 31.2% (active).

Question: And the inhibition (PEG-3 [3])?
Answer: Its inhibition is 101%.

Question: And the inhibition (PEG-3 [4])?
Answer: Its inhibition is 99.4%.

Question: Which results are given for `Cc1cc(N2CCOCC2)c2c(N)c(Br)cc(C)c2n1`?
Answer: inhibition [1]: 35.4% (active); inhibition [7]: 118%; inhibition [8]: 97.8%

Question: Which results are given for `C/C(=N\NC(=O)c1c(C)nc2ccccn12)c1ccc(O)cc1O`?
Answer: inhibition [1]: 33.7% (active); inhibition (PEG-3 [3]): 66.9%; inhibition (PEG-3 [4]): 48.1%; inhibition (Rat fibroblasts (CREF) [5]): 49.2%; inhibition (Rat fibroblasts (CREF) [6]): 56.5%

Question: With `COc1ccc(-c2csc3ncnc(NCCO)c23)cc1` as the molecule, how does the inhibition [1] read?
Answer: The inhibition was 26.2% (active).

Question: What about the inhibition [7] of the same molecule?
Answer: Its inhibition is 104%.

Question: And the inhibition [8]?
Answer: Its inhibition is 113%.

Question: Which inhibition [1] does the source give for `Cc1nc2sc(C(N)=O)c(N)c2c(C)c1CC(=O)c1ccccc1` here?
Answer: Its inhibition is 31.4% (active).

Question: And the inhibition [7]?
Answer: The inhibition was 101%.

Question: What about the inhibition [8] of the same molecule?
Answer: Its inhibition is 80.3%.

Question: Which results are given for `Cc1c(C=O)c(C=O)c(C)n1Cc1ccccc1`?
Answer: inhibition [1]: 30.8% (active); inhibition [7]: 118%; inhibition [8]: 103%

Question: For `Cc1cccc(CNc2ncnc3ccc(-c4ccoc4)cc23)c1`, which inhibition [1] is on record?
Answer: The inhibition was 23.8% (active).

Question: What about the inhibition [7] of the same molecule?
Answer: The inhibition was 114%.

Question: What about the inhibition [8] of the same molecule?
Answer: The inhibition was 106%.

Question: What does the source list for `CCC(C)Oc1cc(-c2ccnc(Nc3cccc(Cl)c3)n2)ccn1` (configuration not stated)?
Answer: inhibition [1]: 25.4% (active); inhibition [7]: 102%; inhibition [8]: 117%

Source: PubChem BioAssay
